Results as given in PMC4336329 (PLoS ONE, 2015).
Among all 310,000 compounds or so, about 14,000 (4.5%) showed an effect of 50% or more. The effect is printed as a negative number. The entries come from a sample that favours strong results as a whole.

What follows are molecules tested against human ether-à-go-go-related gene (hERG) potassium channel (human, UniProt Q12809) (assay: primary screen, population patch clamp on CHO cells stably expressing hERG; higher = less effect of the substance).
Chain of human ether-à-go-go-related gene (hERG) potassium channel (Q12809 whole entry, looked up): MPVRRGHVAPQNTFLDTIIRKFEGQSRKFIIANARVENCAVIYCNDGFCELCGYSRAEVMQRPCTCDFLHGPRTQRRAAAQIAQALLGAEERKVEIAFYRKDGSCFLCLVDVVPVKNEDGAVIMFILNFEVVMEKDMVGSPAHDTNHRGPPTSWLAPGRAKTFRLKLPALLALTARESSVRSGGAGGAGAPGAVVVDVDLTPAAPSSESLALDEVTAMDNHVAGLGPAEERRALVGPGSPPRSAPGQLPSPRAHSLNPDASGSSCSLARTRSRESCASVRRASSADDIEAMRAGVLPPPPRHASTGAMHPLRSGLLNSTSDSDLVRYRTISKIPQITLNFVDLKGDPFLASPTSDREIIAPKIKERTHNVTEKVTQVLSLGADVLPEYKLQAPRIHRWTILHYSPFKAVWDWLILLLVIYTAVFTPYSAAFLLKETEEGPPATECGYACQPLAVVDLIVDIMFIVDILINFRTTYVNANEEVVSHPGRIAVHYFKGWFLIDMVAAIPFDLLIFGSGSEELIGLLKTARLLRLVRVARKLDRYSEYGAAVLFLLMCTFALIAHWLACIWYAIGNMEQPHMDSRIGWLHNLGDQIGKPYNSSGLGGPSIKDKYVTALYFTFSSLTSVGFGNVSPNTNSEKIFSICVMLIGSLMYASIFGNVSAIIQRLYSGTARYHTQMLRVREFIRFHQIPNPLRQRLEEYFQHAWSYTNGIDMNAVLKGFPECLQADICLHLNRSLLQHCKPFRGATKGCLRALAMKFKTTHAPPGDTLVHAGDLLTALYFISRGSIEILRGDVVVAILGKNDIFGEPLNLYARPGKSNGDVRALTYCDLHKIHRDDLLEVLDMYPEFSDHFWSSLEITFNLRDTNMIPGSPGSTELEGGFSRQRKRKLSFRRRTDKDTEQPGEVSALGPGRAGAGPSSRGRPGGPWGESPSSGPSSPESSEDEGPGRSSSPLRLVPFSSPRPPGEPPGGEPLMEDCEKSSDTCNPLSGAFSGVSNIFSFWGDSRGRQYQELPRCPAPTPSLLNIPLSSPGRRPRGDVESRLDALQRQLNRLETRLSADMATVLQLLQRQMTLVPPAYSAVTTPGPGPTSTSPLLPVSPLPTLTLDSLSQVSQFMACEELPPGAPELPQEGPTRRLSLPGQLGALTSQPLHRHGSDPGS
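Also: peak tail current of the secondary pulse compared with the same well before compound.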

SMILES | hERG current change (%, negative = inhibition) at 10uM [%]
CN1CCc2[nH]c3ccc(C(=O)NN)cc3c2C1 | 5.22
COc1ccc(-c2nnc(OC)c3ccccc23)cc1 | -7.99
COc1ccccc1C(=O)NC(=O)CSc1nc2nc(C)cc(C)n2n1 | 0.704
CCCCOC(=O)c1ccc(Nc2ccc([N+](=O)[O-])cn2)cc1 | 14.5
COc1cc2c(cc1OC)C(C)N(C(=O)Nc1cc(C)cc(C)c1)CC2 (stereo not shown) | 4.95
CCCCOc1ccc(C(=O)N2CCN(c3ncccn3)CC2)cc1 | -9.16
CCCSc1nc(N)c(C#N)c(-c2ccc(C)cc2)c1C#N | 15.7
COc1cccc(O)c1CN1CCCC(C(=O)c2sccc2C)C1 (stereo not shown) | -45.9
CCc1nnc(NC(=O)C(NC(=O)c2ccccc2Cl)C(C)C)s1 (stereo not shown) | 0.192
O=C(NCCCCc1ccccc1)c1cccc(Br)c1 | -3.79
Cc1nn(-c2ccccc2)c(C)c1C(=O)OCC(=O)N1CC(=O)Nc2ccccc21 | 1.89
COc1ccc(CN=C2NC(=O)CC(C(=O)Nc3cc(C)cc(C)c3)S2)cc1 (stereo not shown) | -18.4
Cc1ccc(CN2CC(C(=O)N3CCN(S(=O)(=O)c4cccc(F)c4)CC3)CC2=O)cc1 (stereo not shown) | -32.6
CCOc1ccc2nc(N3CCC(C(=O)N4CCN(c5ncccn5)CC4)CC3)sc2c1 | -13.4
COc1ccc(S(=O)(=O)N(CCCN2CCOCC2)Cc2cccc3ccccc23)cc1 | -48.6
CCSC(C)CC1C/C(=N/O)c2c(CC)noc2C1 (stereo not shown) | -24.2
COc1ccc(-c2nc(CS(=O)CC(=O)NC(C)CCc3ccccc3)c(C)o2)cc1OC (stereo not shown) | -16.8
C/C(CCN1CCc2nc(-c3ccccc3)c(-c3ccccc3)cc2C1)=N\O[C@@H](C)c1cc(-c2c(C)cc(C)cc2C)no1 | 4.08
CC1=C(C(=O)NC2CC(C)(C)Cc3c2cnn3-c2cccc(F)c2)OCCO1 (stereo not shown) | -43.5
CC(=O)c1ccc(NS(=O)(=O)Cc2ccccc2)cc1 | 3.41
O=C(Cn1ncc2c3ccccc3n(Cc3ccccc3)c2c1=O)NCCCN1CCCC1 | -72.5
C=CCNc1nc2c(c(=O)[nH]c(=O)n2C)n1CCCc1ccccc1 | -4.44

SMILES | hERG current change (%, negative = inhibition) at 10uM [%]
O=[N+]([O-])c1ccc(N2CCNCC2)cc1NCC1CCCO1 (stereo not shown) | -22.1
Cc1ccc(S(=O)(=O)N(C)CC(=O)N2CCN(Cc3ccccc3)CC2)cc1 | -24.6
O=C(NCc1ccncc1)c1cncc(Br)c1 | 10.1
CCOC(=O)N1CCC(N2C(=O)c3ccccc3C2Nc2ccc(S(=O)(=O)N(CC)CC)cc2)CC1 (stereo not shown) | -62.6
Cc1cccc(-c2nc3ccc(C(=O)NCCN4CCN(C)CC4)cc3nc2-c2cccc(C)c2)c1 | -11.7
O=c1oc2ccccc2c(N2CCCCC2)c1CN1CCCCC1 | -18.4
O=C(Nc1ccc(C(F)(F)F)cc1)c1csc(-c2ccncc2)n1 | -25.4
CCOC(CNC(=O)c1ccc2c(c1)ncn2-c1cccc(F)c1)OCC | -17.3
Brc1cccc(OCCN2CCOCC2)c1.O=C(O)C(=O)O | 19
Cc1ccc(OCC(=O)Nc2ccc(N3CCN(C(=O)c4ccco4)CC3)cc2)cc1 | -56.1
COc1ccc(C2=CC(=O)N(Nc3ccccc3)C2=O)cc1 | 24.6
O=C(C(=O)N1CCOCC1)c1c[nH]c2ccccc12 | 18.3
Cl.c1ccc(COc2cccc(CNCc3ccccn3)c2)cc1 | -45.2
COc1ccc2c(c1)CCCN2C(N)=Nc1ccc(Cl)cc1 | -63.7
CSc1cccc(CN2CCC(CO)(Cc3cccc(C(F)(F)F)c3)CC2)c1 | -64.4
O=C(NCc1cn2ccsc2n1)c1c(F)cccc1Cl | 7.32
CCOC(=O)c1ccc(S(=O)(=O)N2CCN(c3ccccn3)CC2)cc1 | 8.95
COc1cc(CN(C)CCc2ccccn2)cc(OC)c1OC.O=C(O)C(=O)O | -11.6
O=C(N/C(=C/c1ccc(F)cc1)C(=O)N1CCCCC1)c1ccco1 | -18.7
O=C(NNCC(O)COc1ccccc1)c1ccccc1 (stereo not shown) | 1.06
CCC(=O)N1CCN(c2ccccc2NC(=O)Cc2ccccc2)CC1 | -29.1
CCCCNC(=O)CNC(=O)c1nn(-c2ccc(OC)c(Cl)c2)c(=O)c2ccccc12 | 9.5

SMILES | hERG current change (%, negative = inhibition) at 10uM [%]
O=C(CSc1nnc2ccc(-c3cccnc3)nn12)Nc1ccccc1F | -39.2
COc1cccc(-n2cc(CNCc3c(C(=O)N(C)C)nc4ccc(Cl)cn34)cn2)c1 | -55.9
CN1CCN(c2nc(-c3cccnc3)nc3ccccc23)CC1 | -48.5
CC(=O)Oc1ccc(/C=C(\NC(=O)c2ccco2)C(=O)NCc2ccccc2)cc1 | -68.3
COc1ccc(N2CCN(CCCNC(=O)C(=O)c3c(C)[nH]c4ccccc34)CC2)cc1 | -53.3
CCOC(=O)CC(NC(C)=O)c1ccc([N+](=O)[O-])cc1 (stereo not shown) | -1.79
CNCC[C@H](Oc1cccc2ccccc12)c1cccs1 | -37.8
CCOC(=O)c1c(C)oc(/N=C/c2ccccc2O)c1C#N | 7.61
CCC1C(=O)NCCN1C(=O)c1cccc(OC2CCN(S(=O)(=O)N(C)C)CC2)c1 (stereo not shown) | 14
CCc1cc(=O)oc2c(C)c(OCC(=O)N3C[C@H]4C[C@@H](C3)c3cccc(=O)n3C4)ccc12 | 5.08
O=C(c1cc(COc2ccc(F)cc2Cl)on1)N1CCCC(OCc2cccnc2)C1 (stereo not shown) | -53.5
COc1ccc(/C=N/Nc2ccc([N+](=O)[O-])cc2)cc1O | 10.1
Cl.c1ccc(CN2CCOCC2)cc1 | 22
C=CCn1c(SCC(=O)NNC(=S)Nc2ccccc2)nnc1-c1ccccc1 | 15.9
O=C(c1ccc(F)cc1)N1CCN(C(=O)c2ccc([N+](=O)[O-])cc2)CC1 | -63.2
N/C(=N\OC(=O)N1c2ccccc2Sc2ccccc21)c1ccc(Br)cc1 | 5.79
CC(C)OCCCN(C)C1CCN(S(=O)(=O)c2ccc(-c3ccc(=O)[nH]n3)s2)CC1 | -35.8
COc1ccc(CCN(C)CCC(=O)Nc2cc(C)ccc2C)cc1OC | -55.6
COc1ccc(CN2CCN(Cc3ccco3)CC2)cc1OC.O=C(O)C(=O)O | 1.22
O=C1N(Cc2cccc(Cl)c2)C[C@@H]2C[C@@H](c3c[nH]c4ccccc34)N3CCC[C@@]123 | -74.8
C=CCOC(=O)/C(=C\c1cccc2ccccc12)NC(=O)c1ccccc1 | -9.44
COc1cc(Cl)c(C)cc1NC(=O)c1cc(S(=O)(=O)N(C)C)ccc1N1CCCC1 | -51.8

SMILES | hERG current change (%, negative = inhibition) at 10uM [%]
CCNCCC(CCC(C)C)c1ccc2c(c1)OCO2 (stereo not shown) | -72
CCOc1ccc(C2C(C(=O)NC)=C(C)Nc3nc4ccccc4n32)cc1OC (stereo not shown) | 11.9
CN(CCNC(=O)c1ccc(CS(=O)(=O)c2c(Cl)cccc2Cl)o1)CCc1ccccc1 | -70
COc1ccccc1CNC(=O)N1CCN(c2ccccc2C)CC1 | 6.36
CCCCCn1c(=O)c(F)cn(Cc2ccc(OC)c([N+](=O)[O-])c2)c1=O | -56.6
CN(Cc1ccccc1)S(=O)(=O)c1ccc(OCC(=O)NCc2cccnc2)cc1 | 0.509
COc1ccccc1C(=O)N/C(=C\c1cn(S(=O)(=O)N(C)C)c2ccccc12)C(=O)NCCCN1CCOCC1 | -7.58
CCc1ccc(NC(=O)CN(c2ccc(OC)cc2)S(=O)(=O)c2c(C)nn(C)c2C)cc1 | -4.36
Cc1oc(-c2ccc(Cl)cc2)nc1CN1CCCC(C(=O)NCc2ccccn2)C1 (stereo not shown) | -67.8
Cc1ccc(OCC(O)CN2CCN(CCO)CC2)c(C)c1.Cl (stereo not shown) | 4.18
O=C(NC1CCS(=O)(=O)C1)/C(=C\c1ccc(F)cc1)NC(=O)c1ccccc1 (stereo not shown) | -34.7
O=C(CN1CCN(c2ncc(C(F)(F)F)cc2Cl)CC1)NC(=O)NCc1ccccc1 | 4.2
Brc1cccc(CNCc2cccs2)c1 | -10.2
CCOc1ccc(CC2NCCc3cc(OCC)c(OCC)cc32)cc1OCC (stereo not shown) | -13.3
O=C(Cn1ncc2c3ccccc3n(Cc3ccccc3F)c2c1=O)NCCN1CCOCC1 | -55.2
COc1ccccc1Nc1nn2c(=O)c3ccc(C(=O)N4CCCCC4)cc3nc2s1 | 3.25
O=C(/C=C/c1ccc(Cl)cc1)N(Cc1cccs1)C1CCS(=O)(=O)C1 (stereo not shown) | -72.8
O=C(COc1ncnc2ccccc12)Nc1ccc(S(=O)(=O)N2CCOCC2)cc1 | 9.94
O=C1CC(N2CCN(c3ccccn3)CC2)C(=O)N1c1ccc(Cl)cc1 (stereo not shown) | 4.46
COc1cc(/C=C2/C(=O)N(c3ccc([N+](=O)[O-])cc3)N=C2N2CCOCC2)ccc1O | -42.2
C=CCn1cc(/C=N\NC(=O)c2cc3c(ccc4ccccc43)o2)c2ccccc21 | -4.85
CCN(CC)c1ncnc2c1ncn2Cc1c(Cl)cccc1Cl | 2.93
